From PubChem BioAssay (NCI)
This is part of a sample that, as a whole, favours compounds with a hit. Of some 79,000 tested, about 15% had one in any assay. Values without a mark were called inactive. Active and inactive are the calls of the source. Cut-off read from the data, not from the text of the source: active = growth inhibition above about 70%; inactive = the rest.

Legend:
[1] = NCI Yeast Anticancer Drug Screen. Data for the rad50 strain (AID 155);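 note: 0% = growth of vehicle-only cultures of the same strain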; conditions: S. cerevisiae rad50 strain growth inhibition, stronger effect = higher value
How it was run: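 Yeast carrying a defined DNA repair defect were exposed to test compounds, and growth was compared with vehicle-treated controls to give percent inhibition.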

[2] = NCI Yeast Anticancer Drug Screen. Data for the mec2-1 strain (AID 157); conditions: S. cerevisiae mec2-1 strain, stronger effect = higher value
How it was run: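 Using mec2-1 yeast: add compound, measure growth, express inhibition versus vehicle-treated cultures.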

[3] = NCI Yeast Anticancer Drug Screen. Data for the sgs1 mgt1 strain (AID 161);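 note: 0% = growth of cultures given vehicle only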; conditions: S. cerevisiae sgs1 mgt1 strain, stronger effect = higher value
How it was run: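 Compounds are added to genetically altered yeast, and growth is compared with cultures given vehicle alone to give percent inhibition.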

[4] = NCI Yeast Anticancer Drug Screen. Data for the cln2 rad14 strain (AID 165);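 note: 0% = growth equal to vehicle treated cultures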; conditions: S. cerevisiae cln2 rad14 strain, stronger effect = higher value
How it was run: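 Yeast strain cln2 rad14, bearing defects in cell cycle control and DNA repair, serves as the test system; values reflect growth inhibition compared with vehicle.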

[5] = NCI Yeast Anticancer Drug Screen. Data for the bub3 strain (AID 167); conditions: S. cerevisiae bub3 mutant strain, stronger effect = higher value
How it was run: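 Compounds were applied to a genetically altered yeast strain carrying a cell-cycle control defect. Growth inhibition was scored against vehicle-treated controls.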

[6] = NCI Yeast Anticancer Drug Screen. Data for the mlh1 rad18 strain (AID 175); conditions: S. cerevisiae mlh1 rad18 strain growth inhibition, stronger effect = higher value
How it was run: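 Steps: expose repair-defective yeast to compound; measure growth; express inhibition against vehicle-treated controls.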

[7] = at 5.0 µM (retest, dose inferred, filed as 0.5)
[8] = at 50.0 µM (retest, dose inferred, filed as 5.0)

Row | SMILES | growth inhibition [1, 7] | growth inhibition [1, 8] | growth inhibition ([1]; at 50.0 µM) | growth inhibition [2, 7] | growth inhibition [2, 8] | growth inhibition ([2]; at 50.0 µM) | growth inhibition [3, 7] [%] | growth inhibition [3, 8] | growth inhibition ([3]; at 50.0 µM) | growth inhibition [4, 7] [%] | growth inhibition [4, 8] | growth inhibition ([4]; at 50.0 µM) | growth inhibition [5, 7] | growth inhibition [5, 8] | growth inhibition ([5]; at 50.0 µM) | growth inhibition [6, 7] [%] | growth inhibition [6, 8] | growth inhibition ([6]; at 50.0 µM)
1 | CCOC(=O)CC(N)CC(=O)OCC | -142% | -157% | 94.8% (active) | -47% | -49% | 39.1% | -56 | -64% | -1.35% | -53 | -53% | -4.7% | -67% | -79% | 75.2% (active) | -110 | -113% | 44.5%
2 | COc1ccc(C(=O)Nc2ccccc2OC)cc1 | 5% | 8% | 3.45% | -13% | -29% | 12.2% | 4 | 10% | 15.1% | 6 | 17% | 19.1% | 6% | 20% | 10.7% | 18 | 23% | 9.5%
3 | COc1cc(C(c2cc3c(cc2O)OCO3)N2CCN(C(c3cc(OC)c(O)c(OC)c3)c3cc4c(cc3O)OCO4)CC2)cc(OC)c1O (configuration not stated) | -3% | 7% | 26.3% | 1% | 16% | 41% | -2 | 15% | 43.6% | 0 | -12% | -36.5% | 1% | 10% | 33.8% | 0 | 7% | 51.2%
4 | CCOC1=C(c2ccccc2)Sc2ccc(C)cc2C1c1ccc(C)cc1 (configuration not stated) | 15% | 35% | 60.2% | 0% | 76% (active) | 78.2% (active) | 10 | 81% (active) | 95.3% (active) | -4 | 51% | 13.1% | -3% | 61% | 90% (active) | -2 | 81% (active) | 82.9% (active)
5 | COc1ccc(OC2OC(COC(c3ccccc3)(c3ccc(OC)cc3)c3ccc(OC)cc3)C(O)C(O)C2O)cc1 (configuration not stated) | 4% | 98% (active) | 97.5% (active) | -10% | 98% (active) | 97% (active) | 9 | 69% | 98.1% (active) | 11 | 98% (active) | 97.6% (active) | 4% | 99% (active) | 95.5% (active) | -11 | 98% (active) | 96.7% (active)
6 | O=c1cc(Cl)c(Cl)nn1-c1ccccc1 | 9% | 80% (active) | 89.2% (active) | 12% | 75% (active) | 50.5% | 7 | 71% (active) | 40.3% | 6 | 60% | 71.8% (active) | 4% | 84% (active) | 45.5% | 2 | 86% (active) | 41.2%
7 | Nc1ccccc1SC(C[N+](=O)[O-])c1ccc2c(c1)OCO2 (configuration not stated) | 82% (active) | 99% (active) | 98.8% (active) | 72% (active) | 100% (active) | 99% (active) | 69 | 99% (active) | 99% (active) | 45 | 99% (active) | 97% (active) | 80% (active) | 100% (active) | 98.5% (active) | 65 | 99% (active) | 99% (active)
8 | OCC1(c2ccccc2)OC1c1ccccc1 (configuration not stated) | -156% | -20% | 72.1% (active) | -50% | -27% | 62.6% | -65 | 16% | 37.6% | -66 | -34% | 69.5% | -71% | -51% | 74.8% (active) | -146 | -44% | 68%
9 | CC(C)(C)[Si](C)(C)O/N=C\c1cccc(O[Si](C)(C)C(C)(C)C)c1 | -3% | 97% (active) | 48% | -6% | 95% (active) | 12.3% | 0 | 99% (active) | 78.5% (active) | -13 | 97% (active) | 54.8% | 3% | 94% (active) | 36% | -3 | 98% (active) | 76.8% (active)
